# Source: PubChem (several laboratories)
# Autofluor counter: compound fluorescence in toxin protease inhibitor counterscreen; hit rate 3.1% among 360,000; fluorescence intensity (no concentration beside the values); compound autofluorescence counterscreen, microsphere flow cytometry; hits give high values; in the data active = fluorescence intensity above about 16000; inconclusive = no clear call, values can overlap the other calls
# BoNT F protease: BoNT/F light chain protease inhibitors, primary screen, biochemical, flow cytometry, MLPCN library | Multiplex microsphere protease cleavage assay | inhibition, % at 10 µM | hit rate 0.22% among 360,000; in the data active = inhibition above about 35%, passing the limit was not always enough; inconclusive = no clear call, values can overlap the other calls; note: plate controls were buffer without enzyme for full effect and enzyme alone for no effect
# Anthrax LF prot: Bacillus anthracis LF protease inhibitors, primary screen, biochemical, multiplex microsphere, MLPCN library | Lethal factor (Bacillus anthracis), P15917 | multiplex microsphere protease cleavage assay | inhibition, % at 10 µM | hit rate 0.12% among 360,000 | AID 588501, 2011; note: plate controls were buffer without enzyme for full effect and enzyme alone for no effect
# Target sequence (P15917 whole entry, looked up): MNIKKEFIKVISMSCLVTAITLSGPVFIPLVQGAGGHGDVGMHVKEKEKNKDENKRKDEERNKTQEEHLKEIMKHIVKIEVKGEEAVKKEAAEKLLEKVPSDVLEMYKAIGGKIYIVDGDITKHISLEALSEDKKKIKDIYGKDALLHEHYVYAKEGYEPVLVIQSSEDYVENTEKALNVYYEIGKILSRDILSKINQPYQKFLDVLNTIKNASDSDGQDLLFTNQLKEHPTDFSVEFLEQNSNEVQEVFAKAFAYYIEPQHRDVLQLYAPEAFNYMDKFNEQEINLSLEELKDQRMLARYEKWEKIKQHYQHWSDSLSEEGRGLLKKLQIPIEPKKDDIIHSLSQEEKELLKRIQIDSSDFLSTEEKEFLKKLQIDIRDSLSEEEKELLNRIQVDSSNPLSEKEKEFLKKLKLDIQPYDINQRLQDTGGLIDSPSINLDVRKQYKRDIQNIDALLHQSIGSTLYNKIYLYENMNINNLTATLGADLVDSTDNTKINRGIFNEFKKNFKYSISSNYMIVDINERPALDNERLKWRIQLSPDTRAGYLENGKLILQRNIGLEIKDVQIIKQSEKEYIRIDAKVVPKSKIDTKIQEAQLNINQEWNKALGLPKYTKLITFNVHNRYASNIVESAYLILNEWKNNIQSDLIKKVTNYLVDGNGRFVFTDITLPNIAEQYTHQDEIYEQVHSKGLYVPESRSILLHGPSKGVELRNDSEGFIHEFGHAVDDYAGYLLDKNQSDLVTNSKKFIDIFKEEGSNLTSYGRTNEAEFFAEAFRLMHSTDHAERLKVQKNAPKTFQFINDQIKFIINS
# MazEF act: activators of E. coli MazEF toxin-antitoxin RNase, primary screen, biochemical, fluorescence, uHTS; FAM/BHQ RNA-DNA oligo cleavage fluorescence, 5 h; activation, % at 20 µM; Endoribonuclease toxin MazF (Escherichia coli (strain K12)), P0AE70; hit rate 0.32% among 350,000; in the data active = activation above about 50%
# BoNT A protease: BoNT/A light chain protease inhibitors, primary screen, biochemical, flow cytometry, MLPCN library. Botulinum neurotoxin type A light chain protease (Clostridium botulinum A str. ATCC 3502). multiplex microsphere protease substrate cleavage. inhibition, % at 10 µM. hit rate 0.17% among 360,000; note: plate controls were buffer without enzyme for full effect and enzyme alone for no effect
# * = called active by the depositor; ? = inconclusive; · = not tested or not shown. An excerpt weighted towards active compounds, which were near 3.7% of everything screened. Cut-off read from the data, not from the text of the source, unless noted: active = inhibition above about 30%; inconclusive = no clear call, values can overlap the other calls; inactive = below that.
SMILES,Autofluor counter,BoNT F protease,Anthrax LF prot,MazEF act,BoNT A protease
CCCC(=O)c1c(NC)cc(C)oc1=O,21049*,-6.2,-0.5,5.2,?
CCOC(=O)C1=C(C)Nc2ncnn2C1c1cccs1 (centres undefined),6491,-1.3,0.8,6.1,-0.2
CCCn1nnnc1NC(=O)CSc1ccc(Cl)cc1,9078,-5.7,-1.1,0.1,-1.0
CC(NC(=O)c1ccco1)C(=O)OCc1cccc(Cl)c1 (centres undefined),25194*,-10.0,-1.0,-1.8,-5.5
COc1ccc(-c2cc(-c3nnc(COC(=O)CC4CC5CCC4C5)o3)c3ccccc3n2)cc1OC (centres undefined),2180,5.0,15.9,-18.7,51.8*
O=C1c2ccccc2C(Nc2ccc(S(=O)(=O)N3CCOCC3)cc2)N1c1ccccn1 (centres undefined),4674,-21.4,-11.3,1.9,5.6
CCC(=O)c1ccc(OCC(O)CN2CCN(c3ccc(F)cc3)CC2)cc1 (centres undefined),19445*,4.9,-2.4,1.1,2.7
CCCc1cc(C(=O)Nc2ccc(C(=O)c3ccc(C)cc3)cc2)n(C)n1,4572,7.9,0.4,-11.1,-1.1
COc1ccc(CCNC(=O)CSc2ncn[nH]2)cc1,19819*,5.3,-8.9,2.5,5.9
COc1ccccc1Cc1noc(COc2cccc(C)c2C)n1,16962*,-10.1,-1.2,-11.6,-1.8
COc1ccc(S(=O)(=O)N2CCCCCC2)cc1NC(=O)CN(C)Cc1ccc2c(c1)OCO2,3246,1.0,1.3,-8.3,1.6
CC(=O)Nc1ccc(NC(=O)CSc2nnc(CC(C)O)n2-c2ccccc2)cc1 (centres undefined),3363,?,-4.9,5.2,-3.8
Cc1ccc(-n2nc3c(c2NC(=O)c2ccc(S(=O)(=O)N4CCOCC4)cc2)CSC3)c(C)c1,11803,8.8,-1.6,0.7,1.1
CNC(=S)N1N=C(c2ccc(Br)cc2)CC1c1ccc(N(C)C)cc1 (centres undefined),5318,-4.5,-2.2,-20.8,0.1
CC(C)Cc1ccc(C(C)C(=O)N2CCOCC2)cc1 (centres undefined),22712*,3.3,0.0,-6.7,?
CS(=O)(=O)Nc1ccc(C(=O)NC2CCCCC2)cc1,4095,3.9,-4.1,10.4,0.8
CCOC(=O)c1cnc(NCc2ccccc2)nc1C,16359*,-1.4,-2.7,4.9,-0.2
CN1CCN(C2=CC3=CC(=C(C#N)C#N)CCC3CC2)CC1 (centres undefined),17359*,12.3,-0.3,·,-6.8
COc1cccc(NC(=O)Nc2cc(C(=O)NC(C)C)ccc2N2CC3CC(C2)c2cccc(=O)n2C3)c1 (centres undefined),5614,0.8,-3.0,0.1,-0.6
COc1ccc(C(C)NC(=O)c2ccoc2C)cc1OC (centres undefined),24236*,-6.2,-1.8,0.7,-3.9
N#Cc1ccccc1OCCCN1CCC(C(O)(c2ccccc2)c2ccccc2)CC1,6360,-1.9,0.6,·,-0.5
CCN1/C(=C/C=C/c2oc3ccc(-c4ccccc4)cc3[n+]2CC)Oc2ccc(-c3ccccc3)cc21,70271*,-149.4,-100.5,·,43.1*
c1ccc(-c2noc(CSc3nnnn3C3CCCCC3)n2)cc1,20752*,-3.4,-2.5,-11.5,-1.1
COc1ccccc1OCCCn1c(=O)sc2ccccc21,20682*,-3.1,-4.6,-1.7,?
Cc1ccc(NCCC(=O)c2ccc(Cl)cc2)cc1,10041,-0.7,0.3,3.2,-0.6
SMILES,Autofluor counter,BoNT F protease,Anthrax LF prot,MazEF act,BoNT A protease
CCCCc1c(O)nc(SCC(=O)N2CCCCC2)[nH]c1=O,3272,-11.1,-10.4,4.9,-0.9
OC[C@@H]1CN(Cc2cccc3ccccc23)C[C@H](n2cnc3c(NCc4ccco4)ncnc32)O1,3720,-2.3,-1.9,·,-0.3
Cc1ccccc1-c1cnc(C(O)c2ccc(-c3ccccc3)cc2)[nH]1 (centres undefined),2839,-4.4,-3.3,·,-0.1
O=C1CCCC(O)=C1C1NCCc2ccccc21 (centres undefined),2881,-0.2,-0.2,3.1,-0.7
O=C(NNC(=O)c1ccc(S(=O)(=O)N2CCOCC2)cc1)c1ccccc1,3693,45.2*,-3.8,-2.9,1.8
Cc1nc2cc(C)c(C)cc2s1,4430,2.8,1.2,5.9,0.6
Nc1nonc1-c1noc(-c2ccccc2)n1,20869*,8.2,0.1,-4.7,6.3
Cc1ccccc1NC(=O)/C(C#N)=C\c1cccnc1,17365*,-5.7,-0.2,-7.2,?
COCCOc1ccc(C(F)(F)F)cc1NC(=O)COC(=O)Cc1c[nH]c2ccccc12,3016,-6.9,1.5,-2.9,-1.1
Cn1c2c(c3ccccc31)CCSC2=O,22095*,1.2,-5.3,4.6,0.1
COc1ccc(N(C)S(=O)(=O)c2ccc3c(c2)CCC(=O)N3)cc1,20669*,-2.0,-3.1,-7.6,-0.2
COc1cc(OC)c(OC)cc1CN1CCN(c2ccccc2OC)CC1,24136*,-4.6,0.9,-3.4,?
COC(=O)C1CCN(C(=O)c2ccc(Cl)c(S(=O)(=O)NCc3cccnc3)c2)CC1,23363*,-3.8,-2.9,5.2,?
O=C(NCc1ccccc1Cl)C1CCN(S(=O)(=O)N2CCCCCC2)CC1,17397*,-3.9,-0.5,1.4,-2.8
COc1ccc(S(=O)(=O)N2CCC(C(=O)NN3CCCCC3)CC2)cc1,2970,-4.9,-5.6,2.4,-0.8
CCn1nnc(C(=O)O)c1C(=O)O,16922*,-4.4,-4.7,6.0,?
CCN(CC)S(=O)(=O)c1ccc2oc(C(=O)Nc3ccc(OC)cc3OC)c(C)c2c1,24222*,-6.2,-1.7,-0.4,-2.7
COc1ccc(NC(=S)NCc2ccc3c(c2)cc(C)n3C)cc1,1884,-135.3,-119.9,19.3,25.2
O=c1c2c(nc3c(-c4cccc(Br)c4)c[nH]n13)CCCC2,16678*,-5.8,-3.6,7.9,-1.5
CCc1c(C)sc(NC(=O)CSc2nc3c(c(C(F)(F)F)n2)CCc2ccccc2-3)c1C#N,21133*,-3.2,-0.8,-2.9,-3.7
Cc1c(C)c(C)c(S(=O)(=O)NCCC(=O)N2CCN(Cc3ccc(C#N)cc3)CC2)c(C)c1C,3404,-4.6,3.0,1.8,-0.2
OC(Cc1ccccc1Br)c1ncc(-c2cccc(C(F)(F)F)c2)[nH]1 (centres undefined),3829,-5.0,-7.3,·,-0.3
Cc1noc(NS(=O)(=O)c2ccc(NC(=O)c3cnc4n(c3=O)CCS4)cc2)c1C,21016*,4.2,-2.1,-7.9,3.3
COC(=O)CSc1cc([N+](=O)[O-])cc2c1c(C1OCCO1)nn2-c1ccccc1,2588,-14.1,1.7,113.8*,8.7
CC(=O)c1cnc2nc(C(F)(F)F)nn2c1C,2708,-4.5,-1.7,80.0*,-0.6
